Measurements taken from the supplement of paper PMC11732987, “Enantioselective OTUD7B fragment discovery through chemoproteomics screening and high-throughput optimisation” (Communications Chemistry, 2025).

What was measured:
Test in all cases: log2 ratio of Biotin-Ahx-Ub-VS probe labelling (fragment/DMSO); higher = less target engagement (more negative = stronger competition), active = hit call of the paper (q ≤ 0.05, log2 ratio ≤ -1)
Settings in all cases: compound concentration: 200 uM; treatment time: 3 h
USP34 = USP34 (UniProt Q70CQ2)
USP34, sequence (Q70CQ2 whole entry, the tested form may be a part): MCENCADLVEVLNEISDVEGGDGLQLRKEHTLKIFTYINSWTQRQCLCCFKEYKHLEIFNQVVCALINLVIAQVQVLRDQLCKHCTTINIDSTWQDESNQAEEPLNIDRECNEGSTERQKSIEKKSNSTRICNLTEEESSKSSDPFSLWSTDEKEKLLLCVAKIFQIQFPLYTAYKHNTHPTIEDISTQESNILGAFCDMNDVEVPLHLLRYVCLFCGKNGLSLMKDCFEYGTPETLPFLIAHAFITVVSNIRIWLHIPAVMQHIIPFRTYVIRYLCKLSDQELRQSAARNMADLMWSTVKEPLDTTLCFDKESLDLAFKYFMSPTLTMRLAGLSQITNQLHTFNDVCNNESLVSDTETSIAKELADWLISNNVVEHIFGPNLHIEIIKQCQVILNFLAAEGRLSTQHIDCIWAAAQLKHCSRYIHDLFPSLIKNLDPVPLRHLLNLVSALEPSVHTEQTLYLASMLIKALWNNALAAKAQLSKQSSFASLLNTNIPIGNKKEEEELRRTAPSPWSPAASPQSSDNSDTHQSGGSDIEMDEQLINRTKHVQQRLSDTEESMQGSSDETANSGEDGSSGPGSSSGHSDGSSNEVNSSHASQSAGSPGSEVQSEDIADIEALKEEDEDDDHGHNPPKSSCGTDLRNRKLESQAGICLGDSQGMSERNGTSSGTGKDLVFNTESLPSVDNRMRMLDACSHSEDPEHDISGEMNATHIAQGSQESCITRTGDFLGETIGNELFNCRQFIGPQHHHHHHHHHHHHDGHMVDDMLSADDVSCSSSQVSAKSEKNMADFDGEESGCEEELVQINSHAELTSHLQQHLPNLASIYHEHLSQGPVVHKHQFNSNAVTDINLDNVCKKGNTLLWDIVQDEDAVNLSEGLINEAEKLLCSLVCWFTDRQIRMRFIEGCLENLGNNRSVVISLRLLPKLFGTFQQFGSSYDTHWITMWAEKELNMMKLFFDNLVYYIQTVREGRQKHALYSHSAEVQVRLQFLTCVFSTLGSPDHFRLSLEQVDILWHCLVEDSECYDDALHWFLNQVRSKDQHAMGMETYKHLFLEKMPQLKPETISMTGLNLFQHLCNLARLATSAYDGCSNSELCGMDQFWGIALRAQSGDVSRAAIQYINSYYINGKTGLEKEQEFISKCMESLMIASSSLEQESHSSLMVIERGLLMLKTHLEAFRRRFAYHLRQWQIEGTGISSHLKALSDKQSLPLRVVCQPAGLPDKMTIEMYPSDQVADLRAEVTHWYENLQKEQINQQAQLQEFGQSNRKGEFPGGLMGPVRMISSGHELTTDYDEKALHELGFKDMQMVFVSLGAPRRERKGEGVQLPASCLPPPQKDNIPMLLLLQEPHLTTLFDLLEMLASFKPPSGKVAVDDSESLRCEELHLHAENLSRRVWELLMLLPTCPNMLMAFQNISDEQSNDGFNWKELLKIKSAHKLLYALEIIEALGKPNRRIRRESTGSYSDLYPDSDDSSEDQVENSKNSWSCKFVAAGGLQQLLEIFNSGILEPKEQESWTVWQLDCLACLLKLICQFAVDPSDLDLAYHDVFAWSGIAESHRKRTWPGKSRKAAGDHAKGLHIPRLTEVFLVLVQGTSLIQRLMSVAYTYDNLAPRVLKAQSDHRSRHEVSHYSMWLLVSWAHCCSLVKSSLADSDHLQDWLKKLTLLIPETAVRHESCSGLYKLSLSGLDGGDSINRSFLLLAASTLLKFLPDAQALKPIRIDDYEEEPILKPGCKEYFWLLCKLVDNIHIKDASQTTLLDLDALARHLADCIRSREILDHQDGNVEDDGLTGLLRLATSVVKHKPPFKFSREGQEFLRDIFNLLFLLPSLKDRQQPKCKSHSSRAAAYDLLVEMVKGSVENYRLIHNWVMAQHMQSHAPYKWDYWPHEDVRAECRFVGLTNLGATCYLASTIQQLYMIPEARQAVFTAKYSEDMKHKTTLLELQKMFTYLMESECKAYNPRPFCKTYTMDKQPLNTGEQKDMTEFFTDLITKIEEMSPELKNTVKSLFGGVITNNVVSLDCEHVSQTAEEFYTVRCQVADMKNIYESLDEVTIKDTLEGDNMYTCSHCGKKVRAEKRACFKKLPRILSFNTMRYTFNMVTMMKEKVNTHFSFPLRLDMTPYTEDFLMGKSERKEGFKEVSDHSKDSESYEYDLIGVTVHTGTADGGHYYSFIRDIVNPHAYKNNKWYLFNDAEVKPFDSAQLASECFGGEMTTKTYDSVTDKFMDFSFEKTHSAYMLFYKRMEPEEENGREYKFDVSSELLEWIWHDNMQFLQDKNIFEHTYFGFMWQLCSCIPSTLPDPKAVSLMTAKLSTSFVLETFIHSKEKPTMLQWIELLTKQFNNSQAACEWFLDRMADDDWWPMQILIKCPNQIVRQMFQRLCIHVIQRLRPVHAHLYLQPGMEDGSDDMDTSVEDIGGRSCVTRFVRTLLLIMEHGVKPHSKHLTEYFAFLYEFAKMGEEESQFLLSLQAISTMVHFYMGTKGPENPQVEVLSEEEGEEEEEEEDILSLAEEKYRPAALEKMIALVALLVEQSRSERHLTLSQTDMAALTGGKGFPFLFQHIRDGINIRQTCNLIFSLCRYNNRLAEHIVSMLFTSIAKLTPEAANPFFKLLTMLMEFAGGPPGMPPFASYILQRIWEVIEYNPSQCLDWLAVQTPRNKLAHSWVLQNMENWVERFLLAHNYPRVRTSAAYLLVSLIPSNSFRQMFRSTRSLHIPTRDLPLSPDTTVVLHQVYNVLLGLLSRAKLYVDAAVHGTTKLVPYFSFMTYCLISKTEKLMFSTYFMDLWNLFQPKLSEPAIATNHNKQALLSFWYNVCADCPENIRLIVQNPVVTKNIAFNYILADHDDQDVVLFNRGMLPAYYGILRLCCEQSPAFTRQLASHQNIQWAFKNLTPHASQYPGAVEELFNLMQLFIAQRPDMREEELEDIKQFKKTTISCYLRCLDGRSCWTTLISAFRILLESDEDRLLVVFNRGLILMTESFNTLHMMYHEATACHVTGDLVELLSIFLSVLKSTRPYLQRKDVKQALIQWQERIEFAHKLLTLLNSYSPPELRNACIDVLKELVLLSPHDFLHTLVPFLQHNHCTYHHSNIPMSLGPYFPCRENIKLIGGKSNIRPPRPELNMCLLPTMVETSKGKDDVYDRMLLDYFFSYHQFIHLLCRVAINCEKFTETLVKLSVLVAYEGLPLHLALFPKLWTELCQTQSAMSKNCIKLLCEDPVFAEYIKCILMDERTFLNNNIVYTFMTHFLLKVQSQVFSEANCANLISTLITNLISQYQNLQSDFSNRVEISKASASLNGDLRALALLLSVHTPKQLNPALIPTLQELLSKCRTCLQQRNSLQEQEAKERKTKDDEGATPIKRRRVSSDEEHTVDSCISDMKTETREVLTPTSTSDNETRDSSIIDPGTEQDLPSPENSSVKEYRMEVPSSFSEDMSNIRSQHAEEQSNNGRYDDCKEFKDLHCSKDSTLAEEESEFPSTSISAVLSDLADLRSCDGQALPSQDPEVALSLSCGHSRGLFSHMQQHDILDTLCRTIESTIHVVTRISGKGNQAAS
Procedure, shortened: (§1)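 The table lists average log2 ratios of fragment over vehicle, from an unpaired t-test on global-median-normalised Spectronaut label-free quantities. Proteins with ≥2 unique peptides were used. Samples were HEK293T lysate (495 µg) treated in triplicate with fragment at 200 µM or vehicle for 3 h, then with Biotin-Ahx-Ub-VS (0.5 µM final) for 1 h, with labelled DUBs NeutrAvidin-enriched and run by diaPASEF LC-MS/MS.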

USP36 = target: T1, USP36 (UniProt Q9P275)
T1 sequence (whole entry): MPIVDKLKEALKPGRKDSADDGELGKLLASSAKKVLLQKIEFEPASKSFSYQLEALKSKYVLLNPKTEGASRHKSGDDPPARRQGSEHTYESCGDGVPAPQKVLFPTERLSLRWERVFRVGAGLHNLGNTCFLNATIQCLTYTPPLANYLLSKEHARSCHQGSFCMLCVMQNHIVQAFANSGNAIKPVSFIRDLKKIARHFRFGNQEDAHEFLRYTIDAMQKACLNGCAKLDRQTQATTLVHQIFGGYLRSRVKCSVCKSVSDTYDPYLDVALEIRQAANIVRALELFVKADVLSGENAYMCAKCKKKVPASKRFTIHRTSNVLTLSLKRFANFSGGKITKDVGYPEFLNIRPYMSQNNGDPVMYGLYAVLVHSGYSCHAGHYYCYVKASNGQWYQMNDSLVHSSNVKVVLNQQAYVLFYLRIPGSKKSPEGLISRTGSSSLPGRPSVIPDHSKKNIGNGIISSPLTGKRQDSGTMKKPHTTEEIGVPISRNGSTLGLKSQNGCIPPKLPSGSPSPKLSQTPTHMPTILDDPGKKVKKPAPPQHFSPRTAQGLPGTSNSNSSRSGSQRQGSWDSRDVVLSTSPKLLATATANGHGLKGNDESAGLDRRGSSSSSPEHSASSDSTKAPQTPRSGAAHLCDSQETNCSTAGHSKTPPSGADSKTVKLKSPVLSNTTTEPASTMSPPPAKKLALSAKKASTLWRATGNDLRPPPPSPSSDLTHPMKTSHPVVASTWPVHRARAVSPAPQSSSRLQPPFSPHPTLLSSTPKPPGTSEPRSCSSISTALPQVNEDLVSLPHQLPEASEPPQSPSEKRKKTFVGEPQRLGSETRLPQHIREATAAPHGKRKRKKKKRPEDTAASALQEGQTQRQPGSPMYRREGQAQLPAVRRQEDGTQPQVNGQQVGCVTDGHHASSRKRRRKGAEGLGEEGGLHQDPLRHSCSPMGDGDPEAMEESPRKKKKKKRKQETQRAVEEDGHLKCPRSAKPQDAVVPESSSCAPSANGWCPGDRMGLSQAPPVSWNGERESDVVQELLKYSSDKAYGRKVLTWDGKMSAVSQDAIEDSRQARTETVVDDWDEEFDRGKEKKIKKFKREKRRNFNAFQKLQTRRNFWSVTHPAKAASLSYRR
Procedure, shortened: as §1

USP38 = target: T2, USP38 (UniProt Q8NB14)
T2 sequence (whole entry): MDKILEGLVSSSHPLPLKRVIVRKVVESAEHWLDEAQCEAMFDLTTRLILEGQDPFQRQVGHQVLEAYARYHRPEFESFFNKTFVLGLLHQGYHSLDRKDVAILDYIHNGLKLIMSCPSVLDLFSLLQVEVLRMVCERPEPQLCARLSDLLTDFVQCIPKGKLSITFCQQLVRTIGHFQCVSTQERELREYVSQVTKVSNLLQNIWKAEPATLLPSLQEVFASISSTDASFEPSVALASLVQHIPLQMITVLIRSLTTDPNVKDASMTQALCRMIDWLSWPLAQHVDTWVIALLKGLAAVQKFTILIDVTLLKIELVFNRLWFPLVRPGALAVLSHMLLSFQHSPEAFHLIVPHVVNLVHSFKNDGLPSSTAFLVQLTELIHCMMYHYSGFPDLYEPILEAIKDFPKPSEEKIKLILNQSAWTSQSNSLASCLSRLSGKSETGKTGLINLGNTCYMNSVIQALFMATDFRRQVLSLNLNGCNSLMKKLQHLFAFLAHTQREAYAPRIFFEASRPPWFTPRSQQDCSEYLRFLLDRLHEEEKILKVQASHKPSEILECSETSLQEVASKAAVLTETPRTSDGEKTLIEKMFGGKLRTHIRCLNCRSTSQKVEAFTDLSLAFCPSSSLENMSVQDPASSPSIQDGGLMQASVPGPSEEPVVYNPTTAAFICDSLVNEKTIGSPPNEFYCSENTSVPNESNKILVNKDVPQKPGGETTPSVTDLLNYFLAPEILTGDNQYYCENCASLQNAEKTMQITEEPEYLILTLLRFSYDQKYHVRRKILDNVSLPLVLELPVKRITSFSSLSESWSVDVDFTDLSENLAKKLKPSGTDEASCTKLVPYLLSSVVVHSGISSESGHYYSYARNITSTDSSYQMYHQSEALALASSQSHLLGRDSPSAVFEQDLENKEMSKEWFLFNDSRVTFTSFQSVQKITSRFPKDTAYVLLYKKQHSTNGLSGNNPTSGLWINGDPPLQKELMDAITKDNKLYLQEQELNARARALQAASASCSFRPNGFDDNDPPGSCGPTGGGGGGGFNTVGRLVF
Procedure, shortened: as §1

USP39 = target: T3, USP39 (UniProt Q53GS9)
T3 sequence (whole entry): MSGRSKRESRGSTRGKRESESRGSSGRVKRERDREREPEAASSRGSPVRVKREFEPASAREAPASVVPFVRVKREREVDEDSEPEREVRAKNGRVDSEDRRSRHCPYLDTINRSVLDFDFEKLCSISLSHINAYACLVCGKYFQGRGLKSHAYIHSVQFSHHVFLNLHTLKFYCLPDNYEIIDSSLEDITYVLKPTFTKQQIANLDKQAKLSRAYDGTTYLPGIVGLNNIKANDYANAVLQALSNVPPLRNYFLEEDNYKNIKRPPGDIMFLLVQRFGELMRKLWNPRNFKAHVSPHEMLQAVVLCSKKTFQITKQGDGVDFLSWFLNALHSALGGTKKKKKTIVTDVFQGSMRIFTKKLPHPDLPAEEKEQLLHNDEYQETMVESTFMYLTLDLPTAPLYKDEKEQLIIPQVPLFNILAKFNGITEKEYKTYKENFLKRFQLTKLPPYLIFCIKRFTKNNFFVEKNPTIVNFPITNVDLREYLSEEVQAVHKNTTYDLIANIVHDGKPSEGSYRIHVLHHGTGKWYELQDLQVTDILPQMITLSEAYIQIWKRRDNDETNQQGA
Procedure, shortened: as §1

USP4 = target: T4, USP4 (UniProt Q13107)
T4 sequence (whole entry): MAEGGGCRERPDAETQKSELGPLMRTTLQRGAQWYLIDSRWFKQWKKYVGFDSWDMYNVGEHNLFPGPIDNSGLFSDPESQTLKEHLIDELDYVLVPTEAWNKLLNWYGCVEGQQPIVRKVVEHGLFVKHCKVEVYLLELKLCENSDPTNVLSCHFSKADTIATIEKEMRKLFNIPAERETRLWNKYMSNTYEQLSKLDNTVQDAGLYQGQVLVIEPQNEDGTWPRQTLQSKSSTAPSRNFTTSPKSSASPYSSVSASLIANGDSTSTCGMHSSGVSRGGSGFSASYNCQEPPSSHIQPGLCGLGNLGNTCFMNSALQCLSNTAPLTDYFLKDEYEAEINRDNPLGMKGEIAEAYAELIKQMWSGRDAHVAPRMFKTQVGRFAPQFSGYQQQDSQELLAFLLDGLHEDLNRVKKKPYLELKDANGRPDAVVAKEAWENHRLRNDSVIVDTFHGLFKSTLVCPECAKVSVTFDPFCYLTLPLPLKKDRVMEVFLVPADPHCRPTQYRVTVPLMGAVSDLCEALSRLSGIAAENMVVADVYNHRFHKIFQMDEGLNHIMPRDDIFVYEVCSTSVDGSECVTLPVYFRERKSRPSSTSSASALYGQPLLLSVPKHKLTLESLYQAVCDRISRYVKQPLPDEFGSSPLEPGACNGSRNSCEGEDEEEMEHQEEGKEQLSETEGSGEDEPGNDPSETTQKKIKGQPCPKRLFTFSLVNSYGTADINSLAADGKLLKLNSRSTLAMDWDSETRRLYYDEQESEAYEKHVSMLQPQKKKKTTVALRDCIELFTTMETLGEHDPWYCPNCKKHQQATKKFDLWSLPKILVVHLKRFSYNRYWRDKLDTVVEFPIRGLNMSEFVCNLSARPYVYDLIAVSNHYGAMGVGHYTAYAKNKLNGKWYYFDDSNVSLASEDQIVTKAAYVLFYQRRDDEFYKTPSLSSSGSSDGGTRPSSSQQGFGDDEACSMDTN
Procedure, shortened: as §1

Measured: log2 ratio of Biotin-Ahx-Ub-VS probe labelling

CC1CN(c2ccc(NC(=O)CCl)cc2)CC(C)O1 (stereo not given)
inactive: USP34 -0.087 | USP36 -0.162 | USP38 0.0369 | USP39 0.216 | USP4 -0.104
